Sa ugtP lethal = growth inhibition of S. aureus ugtP deletion strain; S. aureus RN4220 ugtP deletion, OD600 growth, 16 h; growth inhibition, % (concentration not given with the values); hit rate 0.54% among 330,000; AID 1259309; in the data active = growth inhibition above about 68%;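 also: plate controls were untreated wells for no effect and antibiotic for full effect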
RN4220 kill = S. aureus RN4220 growth inhibition; OD600, 16 h; inhibition, % (concentration not given with the values); AID 1259311; hit rate 0.33% among 330,000; in the data active = inhibition above about 85%;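 also: plate controls were untreated cells for no effect and reference antibiotic for full effect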
CCHF vOTU inh = CCHFV vOTU protease inhibition; Pep-AMC fluorescence; inhibition, % at 11.5 µM; hit rate 0.55% among 370,000; in the data active = inhibition above about 30%; also: 0% = vehicle wells with enzyme and 100% = no enzyme wells
PfHsp40 rescue = rescue of PfHsp40-mediated yeast toxicity. hit rate 0.68% among 340,000. growth rescue, % at 12.5 µM. S. cerevisiae expressing PfHsp40, growth rescue, ATP luminescence; in the data active = growth rescue above about 28%, passing the limit was not always enough;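 also: yeast W303a lacking pdr1 and pdr3 grown in galactose medium; growth measured after three days at 30 °C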
Mtb hypoxia rep = reduces hypoxia-regulated biosensor signal in M. tuberculosis; M. tuberculosis hypoxia-regulated fluorescent reporter, fluorescence; fluorescence inhibition, % (no concentration beside the values); hit rate 0.1% among 300,000; in the data active = fluorescence inhibition mostly above about 23%, no sharp cut-off; inactive = mostly below about 17%
BH1578 lux ind = quorum light induction in luxS cqsA deficient V. cholerae. hit rate 0.16% among 350,000. activation, % at 18.7 µM. V. cholerae BH1578 lux reporter, luminescence, 6 h; in the data active = activation mostly above about 9.7%, no sharp cut-off
Starred values were filed as active, the others as inactive; i = inactive; ? = inconclusive; · = no result given; + = active, no number. This is a sample that favours compounds with a hit; in the whole collection about 1.7% have one here.

SMILES	Sa ugtP lethal	RN4220 kill	CCHF vOTU inh	PfHsp40 rescue	Mtb hypoxia rep	BH1578 lux ind
CC1(C)C2CC=C(C=NNC(=O)c3ccc(Cl)cc3)C1C2 (stereo not given)	6	-1	·	·	10	·
Cc1oc(-c2cccs2)nc1CSCC(=O)N1CCC2(CC1)OCCO2	7	4	-16	0	+	i
O=C(CSc1ccc(-c2ccccc2)nn1)N1CCCCC1	5	3	15	-1	18	2
COc1cc2c(cc1OC)C(=O)N1[C@H]3c4ccccc4OC[C@@H]3[C@H](c3ccccc3)[C@]1(C)C(=O)N2	·	·	-2	63*	·	-3
Cc1ccc(C(=O)NNC(=O)CSc2nnc3c(n2)[nH]c2ccc(C)cc23)cc1	-5	5	·	0	6	i
CN(CC(=O)Nc1ccccc1)CC(=O)Nc1ccccc1Cl	0	-1	-6	1	3	1
COC(=O)C1=C(c2ccc(OC(F)(F)F)cc2)C[C@@H]2CC[C@H]1N2C(=O)N1CCC(C)CC1	·	·	28	41*	·	-1
COc1ccc2c(c1)c(C=NNc1ccc(C(=O)O)cc1)c(C)n2C	0	2	·	·	16	·
O=C(c1cc2ccccc2o1)N1CCN(c2ccccc2Cl)CC1	4	6	7	187*	16	19
Cc1cc(C)c2c(=O)n(CC(=O)Nc3ccc(Cl)cc3)sc2n1	0	18	-7	?	-2	0
CCCCN(CC)S(=O)(=O)c1ccc(C(=O)Nc2nnc(CSC)o2)cc1	17	47	12	0	5	0
Cn1c(C=O)c(C#Cc2ccccc2)c2ccccc21	100*	-3	9	0	2	i
CCN1/C(=C/c2ccc3cc(C)cc(C)c3[n+]2CC)Sc2cc(C)ccc21	100*	100*	9	-6	·	i
COC(=O)c1ccc(CN2C(C(=O)OC)C[C@@]3(O)C(O)C(O)C(O)CC23)cc1 (stereo not given in full)	1	3	·	·	4	·
Cc1[nH]n(-c2ccccc2)c(=O)c1C(=O)c1ccccc1	-1	20	1	1	13	i
CCc1nnc(NC(=O)c2ccc3ccccc3n2)s1	3	0	6	-1	2	-1
COC(=O)C1=C(c2ccc(OC)c(OC)c2)CC2CCC1N2C(=O)NCCCOC(C)C (stereo not given)	-10	4	·	·	2	·
O=C(Cn1nc2ccccc2n1)NN=Cc1cc([N+](=O)[O-])ccc1O	88*	95*	·	·	6	·
Oc1cccc(C(Nc2nccs2)c2ccc3cccnc3c2O)c1 (stereo not given)	2	9	-11	215*	-4	0
O=C1CC(N2CCN(c3nc4ccccc4s3)CC2)C(=O)N1Cc1cccs1 (stereo not given)	2	-4	6	99*	·	0
CC(C)CC(=O)NC(=S)Nc1ccc(N2CCN(C(=O)c3cccs3)CC2)cc1	96*	9	-5	4	·	i
CCCCCCCN(C(=O)CCl)c1cccc(C)c1	87*	25	-11	0	22	0
COc1ccc2sc(-c3ccc(N(C)C)cc3)c(C#Cc3cncn3C)c2c1	82*	78	-4	?	23	0
CCCCC(=O)NC(c1ccccc1)c1ccc2cccnc2c1O (stereo not given)	·	·	7	-1	·	1
COc1cccc(C(=O)Nc2ccccc2N2CCCC2)c1	-7	5	19	0	14	0
SMILES	Sa ugtP lethal	RN4220 kill	CCHF vOTU inh	PfHsp40 rescue	Mtb hypoxia rep	BH1578 lux ind
O=C(NN=Cc1cccnc1)c1cccc(NC(=O)c2ccc(Cl)cc2)c1	4	0	·	·	2	·
CN(C)c1ccc(C=NNC(=O)c2cc(=O)[nH]c3ccccc23)cc1	8	-1	·	·	7	·
CCC[C@@H](CN1CCC[C@H]1CN1C(N)=NC[C@H]1CC(C)C)N1C[C@@H]([C@H](C)CC)N(CCCC2CCCC2)C1=N	101*	101*	17	1	·	i
Cc1nnc(SCC2=C(C(=O)O)N3C(=O)C(NC(=O)COc4ccc(F)cc4)C3SC2)s1 (stereo not given)	97*	100*	3	3	·	i
Cc1cc(C)n(C(=O)c2cc3ccccc3c(=O)o2)n1	-4	-12	6	0	5	17*
Fc1ccc(C2=Nc3cccc4cccc(c34)N2)cc1	-4	3	2	0	-13	0
O=C1Nc2ccccc2Oc2cc([N+](=O)[O-])cc(Oc3ccccc3)c21	86	93*	-10	0	4	0
Cc1ccc(C=Nn2c(-c3ccccc3)n[nH]c2=S)s1	-7	10	·	·	12	·
COc1ccc(S(=O)(=O)Nc2ccc3ccccc3c2)cc1C	20	-1	12	31*	9	0
CC(C)Oc1ccc(C(=O)Nc2ccc(N3CCN(C(=O)c4ccco4)CC3)cc2)cc1	2	1	0	-1	-7	0
CN(C)c1ccc(/C=C2\CCC/C(=C\c3ccccc3)C2=O)cc1	50	-1	3	-3	5	0
O=[N+]([O-])c1cccc(C=NNc2nc(NCc3ccccc3)nc(N3CCOCC3)n2)c1	12	2	·	·	-16	·
Cc1[nH]n(-c2ccccc2)c(=O)c1C(=O)c1ccc(Cl)cc1	17	27	-5	96*	-6	i
CC(=NNC(=O)Cc1ccc(O)cc1)c1cccnc1	0	1	·	·	5	·
CC1CN(C(C)CO)C(=O)c2cccc(NC(=O)Nc3ccccc3)c2OC1CN(C)S(C)(=O)=O (stereo not given)	2	2	·	·	17	·
Nc1nc(F)nc2c1ncn2C1OC(CO)C(O)C1O (stereo not given)	11	7	·	·	·	·
S=c1[nH]nc(-c2ccco2)n1-c1ccc(Br)cc1	9	2	-13	43*	-10	i
COc1cc(Cc2nccc3cc(OC)c(OC)cc23)c(NC(C)=O)cc1OC	8	4	-8	1	11	i
C=CCNC(=O)N1c2ccccc2Sc2ccccc21	-4	1	-11	57*	14	-1
CS(=O)(=O)N(CC(=O)NN=Cc1cc([N+](=O)[O-])ccc1Cl)c1ccccc1	-2	4	·	·	·	·
CCOC1OC(C(=O)N2CCOCC2)=CC(C)C1CCCO (stereo not given)	2	6	·	·	9	·
CCOc1ccc(Nc2nc(N3CCCCC3)nc(N3CCCCC3)n2)cc1	92*	-2	-8	-1	7	0
O=[N+]([O-])c1ccccc1C=NNc1nc(N2CCCC2)nc(N2CCCC2)n1	5	-4	·	·	-7	·
O=S(=O)(NC1CCCCCC1)c1ccc(Br)s1	-7	7	11	59*	8	i
CCn1nc(C(=O)Nc2cccc(S(=O)(=O)N3CCCC3)c2)c2ccccc2c1=O	-1	1	-3	1	23*	1
Cc1c(CC(=O)O)c(=O)oc2c(C)c3occ(-c4ccc(F)cc4)c3cc12	100*	95*	7	0	-1	i
Cc1sccc1C=NNC(=O)c1cccc2ccccc12	4	2	·	·	9	·
O=C(c1ccccc1F)N1CCN(c2cccc(C(F)(F)F)c2)CC1	6	2	7	121*	8	1
FC(F)(F)c1cc(CCN2CCNCC2CC2CCCCC2)cc(C(F)(F)F)c1 (stereo not given)	-35	9	·	·	·	·
C/C(=N\Nc1ccc(C(=O)O)cc1)c1ccc2c(c1)Nc1ccccc1S2	·	·	2	207*	·	i
